# High-throughput results deposited in PubChem by several laboratories.
# Shown are actives, neighbours in structure and some others; about 5.9% of the full set was active somewhere.
# HSF1 inh: HSF1 inhibitors in luciferase reporter cells, primary screen, cell-based, NIH3T3, luminescence. NIH3T3-HGL HSE-luciferase, MG132-induced, luminescence 8 h; active compounds read low. activity change, negative = inhibition, % at 7.5 µM (by protocol). actives 0.77% (n = 300,000). AID 2098, 2009;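 active means more than half of replicate wells show activity change below -50%, luminescence cut by over half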;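 further: luciferase reports HSF-1 transcriptional activity via heat shock element; 0% = median of DMSO wells and -100% = zero luminescence signal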
# HSP90 inh: HSP90 inhibitors, primary screen, cell lysate, luminescence. actives 0.91% (n = 290,000). Rabbit reticulocyte lysate, luciferase refolding luminescence, 3 h. inhibition, % at 5.6 µM;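 active means inhibition above the screen-wide mean plus 3 SD, computed separately per campaign, cut at about 16% in these data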;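 further: 0% = DMSO wells and 100% = 60 µM geldanamycin wells; inhibitors lower the luminescence because luciferase stays unfolded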
# NR0B1 inh: DAX1 (NR0B1) inhibitors, primary screen, cell-based, HEK293, Gal4-DAX1, luciferase luminescence; Nuclear receptor subfamily 0 group B member 1 (Homo sapiens), P51843; HEK293 Gal4-DAX1 luciferase reporter; actives 0.99% (n = 340,000); inhibition, % at 6.75 µM; AID 504766, 2011;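 active means inhibition above the mean over all tested compounds plus 3 SD, cut at about 4.2% in these data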;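 further: 0% = DAX1-transfected cells with DMSO and 100% = empty-vector control cells with DMSO; inhibition shows as a rise in luminescence from relieved DAX1 repression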
# Target sequence (P51843 207-470 limits assumed): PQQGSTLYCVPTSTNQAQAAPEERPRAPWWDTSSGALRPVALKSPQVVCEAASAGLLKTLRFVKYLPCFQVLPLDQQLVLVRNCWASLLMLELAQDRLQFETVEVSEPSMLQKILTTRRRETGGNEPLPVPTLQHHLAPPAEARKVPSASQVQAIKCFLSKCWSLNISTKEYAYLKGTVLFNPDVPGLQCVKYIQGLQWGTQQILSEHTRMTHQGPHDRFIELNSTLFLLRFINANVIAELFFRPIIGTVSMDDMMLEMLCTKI
# FXN GAA850 act: FXN promoter activators, primary screen, cell-based, luciferase luminescence, HEK293 lucGAA850. HEK293 lucGAA850 FXN promoter luciferase reporter, 24 h; percent of 10 µM SAHA response. activation, % at 6 µM. actives 0.56% (n = 360,000);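 active means activation above the average of all compounds screened plus 3 SD, cutoff fixed separately per campaign, cut at about 7.5% in these data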;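 further: 0% = DMSO wells and 100% = 10 µM SAHA wells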
# HSF1 activator: HSF-1 activators, primary screen, NIH3T3-HGL cells, MG132 stress, luminescence, single point | actives 1.7% (n = 300,000) | activation, % at 9 µM | NIH3T3-HGL HSF-1 luciferase reporter, 8 h; 100% = twice DMSO control signal;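 active means mean replicate activation of at least 50% with a set share of replicates each reaching 50%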;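 further: 0% = median of the neutral control wells and 100% = twice that signal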
# AHR act: AHR activators, primary screen, cell-based, luminescence, luciferase reporter, human. Aryl hydrocarbon receptor (Homo sapiens), P35869. AHR-responsive luciferase reporter cells. activation, % at 5 µM. actives 2.5% (n = 320,000); in the data active means activation above about 47%;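 further: 0% = vehicle wells and 100% = reference agonist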
# Active calls of the source: *; ? = inconclusive; / = no result given.
SMILES,HSF1 inh,HSP90 inh,NR0B1 inh,FXN GAA850 act,HSF1 activator,AHR act
O=C(CCN1C(=O)/C(=C\c2ccccc2)SC1=S)NNC(=O)c1ccncc1,0,5,/,-1,16,3
O=C(Nc1ccc(Br)c(C(F)(F)F)c1)c1ccccc1,0,1,-2,4,3,51*
Cc1cccc(N2CCc3c2nc2ccc(Br)cc2c3N)c1,16,-2,1,2,37,108*
N/C(CC(=O)Nc1ccc(F)cc1)=N\O,?,0,1,-4,-59,8
Cc1ccc(C(=O)Nc2cc(C(F)(F)F)ccc2-n2cncn2)o1,/,/,1,0,/,35
CC1=C(C(=O)N2CCOCC2)CC(CC(=O)NCc2ccco2)C(=O)N1Cc1ccccc1 (stereo not given),/,/,0,-1,/,/
CCc1ccc(C(=O)Cc2cc3cccc(OC)c3oc2=O)cc1,36,-8,1,4,80*,-1
COc1ccc(-c2cn3c(C)c(C(=O)N4CCN(c5ccccc5)CC4)sc3n2)cc1,/,/,0,-2,/,/
O=C1/C(=C/c2ccc([N+](=O)[O-])cc2)C=C(c2ccccc2)N1c1ccccc1,17,-2,-1,-1,35,3
O=C(COc1cccnc1[N+](=O)[O-])Nc1ccc(F)cc1,/,/,3,4,/,-3
CC(C)(C)c1ccc(CC(=O)N2CCC2(C)C(=O)NCc2ccc3c(c2)OCO3)cc1 (stereo not given),/,/,/,-1,/,/
Nc1ccc2cn[nH]c2c1,-7,-1,-1,4,-15,49*
O=C(Nc1nc2c(F)cccc2s1)C1CC1,6,-2,0,-1,18,48*
O=C(O)c1ccc(/C=N/NC(=O)c2cc(-c3ccc4c5c(cccc35)CC4)n[nH]2)cc1,3,-4,-1,1,24,78*
CC(C)NC(=S)N=Nc1c(O)[nH]c2ccc([N+](=O)[O-])cc12,-9,2,0,4,1,60*
OC(c1ccc(Cl)cc1)c1ncc(-c2cccc(F)c2)[nH]1 (stereo not given),/,/,/,0,/,/
O=c1c(-c2ccccc2)cocc1-c1ccccc1,/,/,1,2,/,/
CCOc1ccc(N=Nc2c(C)[nH]n(-c3ccccc3)c2=O)cc1,-3,-2,4,2,-15,50*
CC(C)CC1(C2CCCC2)NC(=O)NC1=O (stereo not given),/,/,2,1,/,/
COC1=C(Nc2ccc(O)cc2)C(=O)c2ccccc2C1=O,12,-2,-3,4,34,40
Cc1ccc(C(=O)Nc2cc3c(cc2Cl)OCCCO3)cc1,13,-1,3,4,29,-3
O=C(Cc1ccc(Cl)cc1Cl)Nc1ccncc1Cl,-10,-2,-2,0,-10,1
Cc1ccc(S(=O)(=O)N2CCCN(C(=O)c3ccc(-n4cccn4)cc3)CC2)cc1,/,/,1,2,/,-3
CN(C(=O)c1ccco1)c1nc(-c2ccccc2)cs1,32,-3,3,3,76*,6
COc1cccc(/C=C2\SC(=S)N(CCCC(=O)N3CCCCC3)C2=O)c1,23,2,0,2,55*,-2
SMILES,HSF1 inh,HSP90 inh,NR0B1 inh,FXN GAA850 act,HSF1 activator,AHR act
O=C(Nc1ccccc1)c1cc(S(=O)(=O)NCc2ccncc2)ccc1Cl,-2,0,-2,-2,-4,9
Cc1cc(C)nc(NC(=O)c2ccc(C)c([N+](=O)[O-])c2)n1,-72*,-5,-1,0,-81,72*
COc1ccc(N2CCN(c3ncnc4c3cnn4-c3ccc(C)cc3C)CC2)cc1,47,0,-1,-4,77*,-1
CCOc1ncccc1C(=O)OCC(=O)NC(=O)c1ccccc1,/,/,0,2,/,-1
COc1ccc(-c2nc3ccccc3s2)cc1,/,18*,-2,1,/,/
CN(C)CCNc1oc(-c2cccc(Cl)c2)nc1C#N,-4,6,2,-2,1,78*
O=C(NC1CCCCC1)C(c1ccco1)N(C(=O)c1csnn1)c1ccc(Cl)cc1 (stereo not given),-89*,0,3,2,-90,-1
CC1CCc2c(sc(/N=C/N(C)C)c2C#N)C1 (stereo not given),29,1,4.7*,4,?,12
COC(=O)C(Cc1c[nH]c2ccccc12)NC(=O)C(=O)c1c[nH]c2ccccc12 (stereo not given),3,-4,0,-1,-3,7
CCc1cc(C(=O)Nc2nc(-c3ccccn3)cs2)sc1C,/,/,6.7*,-1,/,30
Cc1cc(Nc2ccc(C)c(Br)c2)n2nc(C)nc2n1,-1,-4,4.4*,0,12,61*
COC(=O)c1ccc(NC(=O)c2cc3sccc3n2C)cc1,7,-4,1,0,-1,-5
O=C(O)c1ccc(Cl)cc1Nc1nc2cc(Cl)ccc2o1,7,1,0,0,19,59*
COc1ccc(/C=C2\SC(=O)N(CC(=O)NN3CCN(C)CC3)C2=O)cc1OC,-16,1,4.7*,2,-25,2
Nn1c(SCc2ccc(F)cc2)nnc1-c1cccnc1,32,3,0,0,62*,2
COc1ccc(-c2nc(CN3CCN(C(=O)c4ccco4)CC3)c(C)o2)c(F)c1,0,1,0,1,-13,7
COc1ccc(-c2ccc3ccccc3n2)cc1,1,7,-1,6,39,23
O=C(CN1C(=O)C2C3C=CC(C3)C2C1=O)OCC(=O)c1ccc(Br)cc1 (stereo not given),-60*,-2,1,1,-66,1
Cc1ccc(S(=O)(=O)N2CCCN(C(=O)c3cc4ccccc4[nH]3)CC2)cc1,-2,2,1,2,3,62*
CCN(CC(=O)NCc1ccc(Cl)cc1)C(=O)c1ccc(C#N)cc1,4,-2,-1,1,12,-1
Cc1cc(C)c(OCC(=O)OCC(=O)NC2CCC(C)CC2)c(C)c1 (stereo not given),-2,/,0,0,2,3
CC(C(=O)NCC1CCCO1)c1ccc([N+](=O)[O-])cc1 (stereo not given),-3,4,5.0*,-1,-24,2
